# From PubChem BioAssay AID1159580 (chemical genetic matrix, 2015)
# Out of some 5,500 compounds screened, about 2,000 (36%) were called active. Not shown: some 18% with an inconclusive outcome. The list shows a part of the results. Unmarked numbers belong to inactive results. Cut-off read from the data, not from the text of the source: active = normalized growth mostly below about 0.91 (no sharp cut-off); inconclusive = no clear call, values can overlap the other calls; inactive = mostly above about 0.92.
# Experiment: chemical genetic growth profiling, strain panel (AID 1159580);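 note: tested at 20 µM; growth read once vehicle control cultures reached saturation at 30 °C; 1 = growth at the plate median or of vehicle wells; lower values mean less growth of the strain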
# Conditions: growth OD
smiles,measurement,setting,value
CC(=O)Oc1ccc2c(c1)CCC1C2CC[C@]2(C)C(=O)CCC12 (stereo not given in full),normalized growth,"S. cerevisiae deletion strains, locus YJR043C, strain POL32, hits give low values",0.982
same,normalized growth,"S. cerevisiae deletion strains, locus YJR066W, strain TOR1, hits give low values",0.895
same,normalized growth,"S. cerevisiae deletion strains, locus YKL009W, strain mrt4, hits give low values",0.972
same,normalized growth,"S. cerevisiae deletion strains, locus YKL068W, hits give low values",1.02
same,normalized growth,"S. cerevisiae deletion strains, locus YKL085W, strain MDH1 (second series), hits give low values",1
same,normalized growth,"S. cerevisiae deletion strains, locus YKL085W, strain MDH1, hits give low values",1
same,normalized growth,"S. cerevisiae deletion strains, locus YKL160W, strain elf1, hits give low values",0.986
same,normalized growth,"S. cerevisiae deletion strains, locus YKL190W, strain CNB1, hits give low values",1
same,normalized growth,"S. cerevisiae deletion strains, locus YKR001C, strain vps1, hits give low values",1.01
same,normalized growth,"S. cerevisiae deletion strains, locus YKR026C, strain gcn3, hits give low values",0.984
same,normalized growth,"S. cerevisiae deletion strains, locus YKR091W, strain srl3, hits give low values",0.985
same,normalized growth,"S. cerevisiae deletion strains, locus YLL001W, strain dnm1, hits give low values",0.964
same,normalized growth,"S. cerevisiae deletion strains, locus YLL026W, hits give low values",0.988
same,normalized growth,"S. cerevisiae deletion strains, locus YLL041C, strain sdh2, hits give low values",0.983
same,normalized growth,"S. cerevisiae deletion strains, locus YLR027C, strain aat2, hits give low values",0.983
same,normalized growth,"S. cerevisiae deletion strains, locus YLR039C, strain RIC1, hits give low values",0.725
same,normalized growth,"S. cerevisiae deletion strains, locus YLR058C, strain SHM2, hits give low values",0.987
same,normalized growth,"S. cerevisiae deletion strains, locus YLR102C, strain apc9, hits give low values",1.02
same,normalized growth,"S. cerevisiae deletion strains, locus YLR113W, strain HOG1, hits give low values",0.991
same,normalized growth,"S. cerevisiae deletion strains, locus YLR221C, strain rsa3, hits give low values",0.991
same,normalized growth,"S. cerevisiae deletion strains, locus YLR258W, strain gsy2, hits give low values",0.985
same,normalized growth,"S. cerevisiae deletion strains, locus YLR262C, strain YPT6 (second series), hits give low values",0.689 (active)
same,normalized growth,"S. cerevisiae deletion strains, locus YLR262C, strain YPT6, hits give low values",0.623
same,normalized growth,"S. cerevisiae deletion strains, locus YLR268W, strain sec22, hits give low values",1.01
same,normalized growth,"S. cerevisiae deletion strains, locus YLR320W, strain mms22, hits give low values",0.983
same,normalized growth,"S. cerevisiae deletion strains, locus YLR330W, strain CHS5, hits give low values",1
same,normalized growth,"S. cerevisiae deletion strains, locus YLR342W, strain FKS1 (second series), hits give low values",0.959
same,normalized growth,"S. cerevisiae deletion strains, locus YLR342W, strain FKS1, hits give low values",0.965
same,normalized growth,"S. cerevisiae deletion strains, locus YLR357W, strain rsc2, hits give low values",0.981
same,normalized growth,"S. cerevisiae deletion strains, locus YLR370C, strain arc18, hits give low values",0.975
same,normalized growth,"S. cerevisiae deletion strains, locus YLR371W, strain rom2, hits give low values",1.02
same,normalized growth,"S. cerevisiae deletion strains, locus YLR384C, strain iki3, hits give low values",0.961
same,normalized growth,"S. cerevisiae deletion strains, locus YLR418C, strain cdc73, hits give low values",0.966
same,normalized growth,"S. cerevisiae deletion strains, locus YML016C, strain PPZ1, hits give low values",1
same,normalized growth,"S. cerevisiae deletion strains, locus YML032C, strain rad52, hits give low values",0.997
same,normalized growth,"S. cerevisiae deletion strains, locus YML120C, strain ndi1, hits give low values",0.986
same,normalized growth,"S. cerevisiae deletion strains, locus YML124C, strain tub3, hits give low values",1.02
same,normalized growth,"S. cerevisiae deletion strains, locus YMR058W, strain fet3, hits give low values",0.96
same,normalized growth,"S. cerevisiae deletion strains, locus YMR078C, strain ctf18, hits give low values",0.999
same,normalized growth,"S. cerevisiae deletion strains, locus YMR125W, strain sto1, hits give low values",0.992
same,normalized growth,"S. cerevisiae deletion strains, locus YMR129W, hits give low values",0.987
same,normalized growth,"S. cerevisiae deletion strains, locus YMR205C, strain PFK2, hits give low values",0.947
same,normalized growth,"S. cerevisiae deletion strains, locus YMR223W, strain ubp8, hits give low values",0.996
same,normalized growth,"S. cerevisiae deletion strains, locus YMR231W, strain pep5, hits give low values",0.964
same,normalized growth,"S. cerevisiae deletion strains, locus YMR307W, strain GAS1, hits give low values",1.07
same,normalized growth,"S. cerevisiae deletion strains, locus YNL067W, strain RPL9B, hits give low values",0.956
same,normalized growth,"S. cerevisiae deletion strains, locus YNL071W, strain lat1, hits give low values",0.994
same,normalized growth,"S. cerevisiae deletion strains, locus YNL128W, strain TEP1, hits give low values",1.02
same,normalized growth,"S. cerevisiae deletion strains, locus YNL183C, strain NPR1, hits give low values",0.894
same,normalized growth,"S. cerevisiae deletion strains, locus YNL209W, strain ssb2, hits give low values",0.982
same,normalized growth,"S. cerevisiae deletion strains, locus YNL233W, strain BNI4, hits give low values",0.949
same,normalized growth,"S. cerevisiae deletion strains, locus YNL248C, strain rpa49, hits give low values",1
same,normalized growth,"S. cerevisiae deletion strains, locus YNL250W, strain rad50, hits give low values",1.01
same,normalized growth,"S. cerevisiae deletion strains, locus YNL271C, strain bni1, hits give low values",1.02
same,normalized growth,"S. cerevisiae deletion strains, locus YNL298W, strain CLA4, hits give low values",0.962
same,normalized growth,"S. cerevisiae deletion strains, locus YNL307C, strain MCK1, hits give low values",1.01
same,normalized growth,"S. cerevisiae deletion strains, locus YNL322C, strain KRE1 (second series), hits give low values",0.967
same,normalized growth,"S. cerevisiae deletion strains, locus YNL322C, strain KRE1, hits give low values",1
same,normalized growth,"S. cerevisiae deletion strains, locus YNR049C, strain mso1, hits give low values",0.992
same,normalized growth,"S. cerevisiae deletion strains, locus YNR052C, strain pop2, hits give low values",0.996
same,normalized growth,"S. cerevisiae deletion strains, locus YOL006C, strain TOP1, hits give low values",0.719
same,normalized growth,"S. cerevisiae deletion strains, locus YOL012C, strain htz1",1.64
same,normalized growth,"S. cerevisiae deletion strains, locus YOL147C, strain pex11, hits give low values",1.01
same,normalized growth,"S. cerevisiae deletion strains, locus YOR001W, strain rrp6, hits give low values",0.972
same,normalized growth,"S. cerevisiae deletion strains, locus YOR061W, strain CKA2, hits give low values",1
same,normalized growth,"S. cerevisiae deletion strains, locus YOR069W, strain VPS5, hits give low values",1.01
same,normalized growth,"S. cerevisiae deletion strains, locus YOR070C, strain gyp1, hits give low values",0.988
same,normalized growth,"S. cerevisiae deletion strains, locus YOR080W, strain dia2, hits give low values",0.983
same,normalized growth,"S. cerevisiae deletion strains, locus YOR083W, strain WHI5, hits give low values",0.976
same,normalized growth,"S. cerevisiae deletion strains, locus YOR106W, strain vam3, hits give low values",0.968
same,normalized growth,"S. cerevisiae deletion strains, locus YOR136W, strain idh2, hits give low values",1.01
same,normalized growth,"S. cerevisiae deletion strains, locus YOR144C, strain elg1, hits give low values",1.01
same,normalized growth,"S. cerevisiae deletion strains, locus YOR184W, strain ser1, hits give low values",0.86 (active)
same,normalized growth,"S. cerevisiae deletion strains, locus YOR231W, strain MKK1, hits give low values",0.928
same,normalized growth,"S. cerevisiae deletion strains, locus YOR265W, strain rbl2, hits give low values",0.989
same,normalized growth,"S. cerevisiae deletion strains, locus YOR270C, strain vph1, hits give low values",0.975
same,normalized growth,"S. cerevisiae deletion strains, locus YOR290C, strain snf2, hits give low values",0.998
same,normalized growth,"S. cerevisiae deletion strains, locus YOR316C, strain cot1, hits give low values",1.03
same,normalized growth,"S. cerevisiae deletion strains, locus YPL051W, strain arl3, hits give low values",0.979
same,normalized growth,"S. cerevisiae deletion strains, locus YPL078C, strain atp4, hits give low values",0.959
same,normalized growth,"S. cerevisiae deletion strains, locus YPL106C, strain sse1, hits give low values",1.02
same,normalized growth,"S. cerevisiae deletion strains, locus YPL240C, strain hsp82, hits give low values",0.969
same,normalized growth,"S. cerevisiae deletion strains, locus YPL241C, strain CIN2, hits give low values",1.01
same,normalized growth,"S. cerevisiae deletion strains, locus YPL256C, strain CLN2, hits give low values",0.945
same,normalized growth,"S. cerevisiae deletion strains, locus YPR119W, strain clb2, hits give low values",1.01
same,normalized growth,"S. cerevisiae deletion strains, locus YPR141C, strain kar3, hits give low values",1.02
same,normalized growth,"S. cerevisiae deletion strains, locus YPR163C, strain tif3, hits give low values",1.03
same,normalized growth,"S. cerevisiae deletion strains, locus YPR167C, strain met16, hits give low values",1.02
same,normalized growth,"S. cerevisiae deletion strains, strain wtn01, hits give low values",0.997
same,normalized growth,"S. cerevisiae strains, strain wild type, hits give low values",0.993
